# An excerpt weighted towards active compounds, which were near 1.8% of everything screened.
# PAD4 FP inh = PAD4 (human) enzyme inhibition; Q9UM07; recombinant PAD4, RCA probe fluorescence polarization; inhibition, % at 6.36 µM; hit rate 0.41% among 330,000; AID 485272;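 active = percent inhibition above a cutoff equal to the mean of all tested compounds plus 3 SD, cut at about 15% in these data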;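 note: 0% = PAD4 with RCA probe and DMSO and 100% = probe without PAD4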
# Target sequence (Q9UM07 whole entry, looked up): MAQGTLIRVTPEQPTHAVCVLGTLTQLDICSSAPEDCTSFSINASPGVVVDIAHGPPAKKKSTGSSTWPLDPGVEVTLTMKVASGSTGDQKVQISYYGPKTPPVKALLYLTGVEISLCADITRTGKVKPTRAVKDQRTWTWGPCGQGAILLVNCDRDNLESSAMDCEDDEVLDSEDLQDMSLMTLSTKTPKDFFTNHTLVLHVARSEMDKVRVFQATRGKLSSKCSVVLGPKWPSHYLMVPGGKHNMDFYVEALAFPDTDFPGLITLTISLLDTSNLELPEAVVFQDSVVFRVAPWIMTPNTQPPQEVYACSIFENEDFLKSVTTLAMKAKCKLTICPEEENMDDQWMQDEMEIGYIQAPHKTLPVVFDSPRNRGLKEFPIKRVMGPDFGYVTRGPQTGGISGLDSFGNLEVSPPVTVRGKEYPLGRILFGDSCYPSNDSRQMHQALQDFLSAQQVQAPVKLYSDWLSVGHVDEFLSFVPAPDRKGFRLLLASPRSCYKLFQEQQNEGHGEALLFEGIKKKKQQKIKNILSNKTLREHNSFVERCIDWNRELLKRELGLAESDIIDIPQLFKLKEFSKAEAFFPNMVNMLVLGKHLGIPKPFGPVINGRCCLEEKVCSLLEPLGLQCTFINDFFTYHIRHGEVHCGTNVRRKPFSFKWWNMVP
# Fam108B inh = blocks mouse Fam108B hydrolase in RBBP9 counter-screen. recombinant Fam108B, FP-Rh probe fluorescence polarization. inhibition, % at 9.51 µM. hit rate 0.33% among 300,000;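 active = inhibition above the screen mean inhibition plus 3 SD, computed separately per campaign, cut at about 18% in these data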;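 note: inhibitors lower polarization as less probe binds the enzyme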
# PME-1 primary = PME-1 (human) inhibition; hit rate 0.53% among 320,000; AID 2130; inhibition, % at 5.9 µM; recombinant PME-1, FP-Rh probe fluorescence polarization; Q9Y570;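 active = inhibition above the campaign mean of all compounds plus 3 SD, cut at about 26% in these data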;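 note: competitive labeling of PME-1 active site by serine hydrolase directed probe; 0% = PME-1 with DMSO and 100% = wells lacking PME-1 enzyme; inhibitors block probe labeling so polarization falls and inhibition rises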
# LYPLA1 inh = blocks human lysophospholipase 1, a PME1 counter-screen | inhibition, % at 5.9 µM | O75608 | hit rate 0.16% among 320,000 | recombinant LYPLA1, FP-Rh probe fluorescence polarization;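 active = inhibition above the mean of all tested compounds plus 3 SD, set per campaign, cut at about 14% in these data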;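 note: inhibitors block serine hydrolase probe labeling of LYPLA1 so polarization falls; 0% = enzyme with DMSO and 100% = wells lacking LYPLA1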
# GSTO1 inh = GSTO1 inhibition, counter-screen for RBBP9 inhibitors; P78417; recombinant GSTO1, activity-based probe fluorescence polarization; inhibition, % at 5.96 µM; hit rate 1.1% among 300,000;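 active = inhibition above the campaign mean inhibition plus 3 SD, cut at about 35% in these data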;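 note: 0% = GSTO1-1 with DMSO and 100% = wells lacking GSTO1-1 enzyme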
# LYPLA2 inh = blocks human lysophospholipase 2, a PME1 counter-screen; hit rate 0.38% among 320,000; recombinant LYPLA2, FP-Rh probe fluorescence polarization; O95372; AID 2177; inhibition, % at 5.9 µM;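 active = inhibition above the screen-wide mean plus 3 SD, limit set per campaign, cut at about 26% in these data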;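 note: 0% = LYPLA2 with DMSO and 100% = wells lacking LYPLA2 enzyme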
# The depositor's hits bear a star; . = not tested or not shown.
SMILES,PAD4 FP inh,Fam108B inh,PME-1 primary,LYPLA1 inh,GSTO1 inh,LYPLA2 inh
N=C1/C(=C\c2coc3ccccc3c2=O)C(=O)N=C2SC(c3ccncc3)=NN12,-36,9,-55,-3,-477,-2
CC(C)c1cc(Nc2cccc(O)c2)cc(C(C)C)c1O,4,14,11,-5,42*,-4
Cc1ccc2c(-c3csc(N)n3)c[nH]c2c1,-22,14,51*,-14,-11,-5
Cc1ccc(S(=O)(=O)/N=C(/c2ccccc2)N(C)C)c(C)c1,6,2,-4,-2,0,-2
O=[N+]([O-])c1ccccc1-c1ccc(/C=N/n2cnnc2)o1,-4,-6,4,1,12,1
CCOC(=O)N1CCN(C(=O)COc2ccc(S(=O)(=O)NC(C)C)cc2)CC1,-1,-3,7,2,6,-3
NC(=O)c1ccc(NC(=O)COC(=O)C2COc3ccccc3O2)cc1 (stereo unspecified),-1,.,.,.,.,.
CC(C)(C)N1C(=O)c2ccc(C(=O)O)cc2C1=O,1,10,0,0,2,3
CC1CCCN(C(=O)CN(C)S(=O)(=O)c2cccc3nsnc23)C1 (stereo unspecified),0,0,2,-1,-2,2
O=[N+]([O-])C1C(c2ccccc2)=NOC1c1ccccc1O (stereo unspecified),3,-2,-7,0,0,0
O=C(c1ccc2c(c1)OCO2)N1CCCC(c2ccccc2)C1 (stereo unspecified),-1,4,33*,1,6,3
Cc1cccc2cc(/C=N/Nc3ccc(C(=O)O)cc3)c(Cl)nc12,0,11,36*,14,8,14
O=C1CCN(C2CCN(Cc3nc(Cc4ccccc4F)no3)CC2)CCN1,-1,0,0,0,-2,0
COc1ccc(OC)c(NC(=O)C(CCSC)NS(=O)(=O)c2cccs2)c1 (stereo unspecified),-5,-4,-1,2,0,-2
CCS(=O)(=O)c1ncc(Cl)c(C(=O)Nc2ccc(S(=O)(=O)N3CCC(C)CC3)cc2)n1,-7,-18,-49,-36,-101,-20
C/C(N)=N\S(=O)(=O)c1ccc(Cl)cc1,-2,-2,-2,-2,36*,3
N#CCc1cnc2ccccc2n1,-1,10,22,3,36*,4
O=C(O)c1cc([N+](=O)[O-])ccc1Nc1ccccc1,0,1,2,-1,3,14
COc1ccc(CNc2oc(COc3ccccc3Cl)nc2C#N)cc1,-4,-3,8,-5,35*,1
COc1ccc(/C=N/Nc2nc(C)cc(-c3ccccc3)n2)c(OC)c1,1,2,6,-5,8,2
CCOc1cc(/C=N/NC(=O)c2ccc(N(C)S(=O)(=O)c3ccccc3)cc2)ccc1OC,-5,0,-10,-7,-7,-11
COc1ccc(-c2n[nH]c(C)c2-c2cc(OC)ccc2O)cc1,-3,2,-4,-1,3,-2
O=c1[nH]n2c(=O)c3c([nH]c2c1N=Nc1cccc(Cl)c1)CCCC3,-3,9,58*,12,10,-1
Cc1ccc(S(=O)(=O)N2CCN(C(=O)COC(=O)COc3cccc(C(F)(F)F)c3)CC2)c(C)c1,3,.,.,.,.,.
Cc1cc(C)cc(NC(=S)NCc2ccc3[nH]c4c(c3c2)CCCC4)c1,-2,2,9,-4,1,-2
SMILES,PAD4 FP inh,Fam108B inh,PME-1 primary,LYPLA1 inh,GSTO1 inh,LYPLA2 inh
COC(=O)[C@@H]1C[C@@]2(O)[C@H](O)[C@H](O)[C@H](O)C[C@H]2N1CC1CC1,-4,2,3,-2,-2,0
CCCCc1cc(=O)oc2cc(C)cc(OCC(=O)NCc3ccccn3)c12,0,3,6,-1,0,2
CN=c1scc(-c2cccs2)n1/N=C/c1ccc(O)c(O)c1O,-7,2,31*,-7,-9,-3
Cn1cc(C(=O)N/N=C/c2c(O)ccc3ccccc23)ccc1=O,5,16,13,-2,39*,4
Cc1cc(C)cc(NC(=O)COC(=O)COc2ccc(N(C)S(=O)(=O)c3cccs3)cc2)c1,0,.,.,.,.,.
Cc1ccnc(NS(=O)(=O)c2ccc(NC(=O)c3snnc3C)cc2)n1,-7,-1,-5,-1,0,6
CCOc1ccc(C2NCCc3cc(OC)c(OC)cc32)cc1OC (stereo unspecified),0,3,3,5,5,8
COc1ccc(-c2cc(-c3cc(OC)ccc3O)[nH]n2)cc1,-3,13,66*,-8,0,-4
COc1ccc(C(=O)CSc2nnc(-c3cc(C)on3)o2)cc1,-5,-1,-4,-3,36*,3
CC(/C=N/NC(=O)CSc1ccccn1)=C\c1ccc(C(C)C)cc1,-1,-1,-9,-3,0,20
O=C(OCC#CCSc1nnc(-c2ccncc2)o1)c1cccs1,-1,-2,-2,2,37*,7
CC(CC(=O)O)Nc1ccccc1O (stereo unspecified),-5,1,7,1,48*,-2
O=C(CNc1ccccc1)N/N=C/c1c(O)ccc2ccccc12,-1,6,38*,-8,11,8
Oc1cc(-n2cccn2)c(O)cc1-n1cccn1,-13,-3,-10,-1,70*,-3
Cc1cc(OCc2cc(C(=O)NC(C)c3c(C)nn(C)c3C)no2)cc(C)c1Cl (stereo unspecified),-5,-5,0,-5,-5,-2
C/C(=N\NC(=O)c1cccc(N/N=C(\C)c2cc(O)ccc2O)c1)c1cc(O)ccc1O,-11,30*,4,-22,10,-16
O=S(=O)(c1ccc2ccccc2c1)N1CCOCC1,-2,0,3,0,-1,4
COC(=O)c1[nH]c2ccccc2c1NC(=O)CN1CCN(C(=O)c2ccco2)CC1,-4,-5,1,-1,36*,5
O=C(Nc1ccc(-c2csc(Nc3ccccc3)n2)cc1)c1ccccc1,3,5,7,-6,1,-3
COc1cccc(NC(=O)Nc2ccc3c(c2)N(C)C(=O)CS3)c1,-6,15,32*,-22,-8,3
Cc1nnc(NC(=O)CSc2ccc([N+](=O)[O-])cn2)s1,-2,0,9,-2,37*,-1

# Compound activity as filed in PubChem BioAssay.
